Measurements: PubChem BioAssay (NCATS)
Records with an inconclusive call do not appear. A number with no mark means an inactive call. Active and inactive are the calls of the source. The call rests on the fitted dose curve; in most records, active means well fitted inhibition curve with a large enough effect; inconclusive means small, poorly fitted or top-dose-only effect; inactive means no such curve, though single readings can be large or run the other way.

Assay: BET inhibitor-based combinations targeting novel dependencies in MECOM-rearranged (r) AML: SET-2 cell line (AID 2202231); further: nearly all actives have a fitted effect of over 35% in size;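 on viability: plate controls were DMSO treated cells for no effect and wells without cells for full effect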
Conditions: SET-2 AML cells viability, CellTiter-Glo luminescence, 48 h; viability: hits give low values, series mostly up to about 46 µM
In short: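 A 48 hr incubation preceded viability reading by CellTiter-Glo, with 15 min room-temperature development. Dose series had 11 points; normalization used DMSO and empty wells; AUC was computed and mean-centered per line as Z-AUC.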
Potency means the concentration at half of the fitted maximal effect.

In order of rising viability:
1. COc1cc([C@@H](CC(=O)O)c2ccc(C)c(CN3C[C@@H](C)Oc4ccccc4S3(=O)=O)c2)cc2nnn(C)c12  67.3%
2. CN1C(=O)[C@@H](NC(=O)c2cc(Cc3ccccc3)on2)COc2ccccc21  73.2%
3. COc1ncc(Nc2ncc(C(C)N3CCN(S(C)(=O)=O)CC3)cc2-c2nc(C)nc(N)n2)cc1F (stereo not drawn)  73.4%
4. CN1CCN(CCCNc2ncc(Cl)c(-c3cc4c(C(=O)NC5CC5)cccc4s3)n2)CC1  80.2%
5. Clc1ccc(CCC(Cn2ccnc2)Sc2c(Cl)cccc2Cl)cc1 (stereo not drawn)  81.3%
6. c1ccc(-c2nn3c(c2-c2ccnc4cc(OCCN5CCOCC5)ccc24)CCC3)nc1  81.4%
7. Cc1cc(C)c2c(c1)[C@@H](N(Cc1cc(C(F)(F)F)cc(C(F)(F)F)c1)c1nnn(C)n1)CCCN2CC1CCC(C(=O)O)CC1 (stereo partly drawn)  101%
8. OCCn1cc(-c2ccc3c(c2)CC/C3=N\O)c(-c2ccncc2)n1  102%
9. CCCCC[C@H](O)/C=C/[C@H]1[C@H](O)CC(=O)[C@@H]1CCCCCCC(=O)O  103%
10. N[C@@H]1CN(c2c(F)cc3c(=O)c(C(=O)O)cn([C@@H]4C[C@@H]4F)c3c2Cl)CC12CC2  105%
11. C#CCN(C)CC1=Cc2ccccc2Oc2ccccc21  106%
12. COc1cc(-c2cn(C)c(=O)c3cnccc23)cc(OC)c1CN(C)C  106%
13. CC(=O)CC(c1ccccc1)c1c(O)c2ccccc2oc1=O (stereo not drawn)  107%
14. CC(C)n1c(=O)cc(N[C@@H](C)c2ccccc2)[nH]c1=O  110%
15. O=C1CC(c2c[nH]c3ccc(F)cc23)C(=O)N1 (stereo not drawn)  111%
16. CNC(=O)[C@H](Cc1c[nH]c2ccccc12)NC(=O)[C@@H](CC(=O)NO)CC(C)C  112%
17. COc1cc2c(NC3CCN(C)CC3)nc(N3CCCN(C)CC3)nc2cc1OCCCN(C)C  112%
18. CC(=O)N[C@H]1CSSC[C@@H](C(N)=O)NC(=O)[C@H](C(C)C)NC(=O)[C@H](C)NC(=O)[C@H](Cc2cnc[nH]2)NC1=O  113%
19. COc1ccnc(CS(=O)c2nc3ccc(OC(F)F)cc3[nH]2)c1OC (stereo not drawn)  114%
20. O=C(O)CNC(=O)c1nc(Cl)c2ccccc2c1O  122%

For `C[C@@H](O[C@H]1OCCN(Cc2n[nH]c(=O)[nH]2)[C@@H]1c1ccc(F)cc1)c1cc(C(F)(F)F)cc(C(F)(F)F)c1`, the Potency was 20.9 µM (active).
For `Cc1ccc(C2=Nc3ccc(Cl)cc3OC2)cc1`, the Potency was 8.33 µM (active).
For `CNS(=O)(=O)Nc1nccc(Cc2c(C)c3ccc(Oc4ncccn4)cc3oc2=O)c1F`, the Potency was 3.72 µM (active).
In the case of `C/C(=N\NC(=O)c1cccc(S(=O)(=O)N2CCOCC2)c1)c1cc(Cl)ccc1O`, the Potency is reported as 6.61 µM (active).
With `O=C(Cc1ccccc1)Nc1nnc(CCSCCc2nnc(NC(=O)Cc3ccccc3)s2)s1` the Potency was 9.34 µM (active).
With `CS[C@H]1SC[C@@H]2C(=O)N(C)[C@H](C(C)C)C(=O)OC[C@H](NC(=O)c3cnc4ccccc4n3)C(=O)N[C@H](C)C(=O)N(C)[C@H]1C(=O)N(C)[C@H](C(C)C)C(=O)OC[C@H](NC(=O)c1cnc3ccccc3n1)C(=O)N[C@H](C)C(=O)N2C` the Potency was 0.0148 µM (active).
In the case of `C[C@H](NC(=O)/C(C#N)=C/c1cccc(Br)n1)c1ccccc1`, the Potency is reported as 7.42 µM (active).
With `CC(=O)c1ccc2c(c1)c1cc(C(C)=O)ccc1n2CCNC(C)C` the Potency was 1.18 µM (active).
